# Targets with a hit are over-represented here; the source holds about 8,800 in all. About 0.5% of all pairs of compound and target were hits. Values without a mark were called inactive.
# Key:
# Assay in all cases: log2 fold change, soluble protein after heating vs DMSO (PISA); higher = thermal stabilisation; K562 lysate, 10 uM; active = over 0.2 and 3.5 SD of the protein, either way, in both replicates (recomputed)
# [1] = compound: C1=CC=C(C=C1)[C@H](COC2=CC3=C(C=C2)NC(=O)N3)NC(=O)C4=CC=CN(C4=O)CC5=CC(=C(C=C5)F)F
# Method in brief: (§1)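 Dounce homogenisation of K562 pellets in PBS pH 7.4 with 1 mM MgCl2 produced a crude extract, used at 1 mg/mL protein. Exposure to 10 μM compound lasted 30 min, and aliquots were then heated for 3 min across 48°C-58°C, pooled and brought to 0.5% NP-40 at 4°C. The supernatant after 21,000xg for 90 min was quantified by TMTpro 16plex LC-MS/MS with channel sums equalised. Duplicate values are given as log-two fold change in thermal stability relative to solvent controls.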
# [2] = compound: CC1=C(SC2=C1C(=N[C@H](C3=NN=C(N32)C)CC(=O)N)C4=CC=C(C=C4)Cl)C
# Method in brief: as §1
# [3] = compound: CC1=C2C(=CC=C1)N=C(N(C2=O)C3=CC=CC=C3C)CN4C=NC5=C(N=CN=C54)N
# Method in brief: as §1
# [4] = compound: Cc1sc2c(c1C)C(c1ccc(Cl)cc1)=N[C@@H](CC(=O)OC(C)(C)C)c1nnc(C)n1-2
# Method in brief: as §1
# [5] = compound: c1ccc([C@@H]2C[C@H]2NC2CCNCC2)cc1
# Method in brief: as §1
# Chain of UniProt P27708 (P27708 whole entry, looked up): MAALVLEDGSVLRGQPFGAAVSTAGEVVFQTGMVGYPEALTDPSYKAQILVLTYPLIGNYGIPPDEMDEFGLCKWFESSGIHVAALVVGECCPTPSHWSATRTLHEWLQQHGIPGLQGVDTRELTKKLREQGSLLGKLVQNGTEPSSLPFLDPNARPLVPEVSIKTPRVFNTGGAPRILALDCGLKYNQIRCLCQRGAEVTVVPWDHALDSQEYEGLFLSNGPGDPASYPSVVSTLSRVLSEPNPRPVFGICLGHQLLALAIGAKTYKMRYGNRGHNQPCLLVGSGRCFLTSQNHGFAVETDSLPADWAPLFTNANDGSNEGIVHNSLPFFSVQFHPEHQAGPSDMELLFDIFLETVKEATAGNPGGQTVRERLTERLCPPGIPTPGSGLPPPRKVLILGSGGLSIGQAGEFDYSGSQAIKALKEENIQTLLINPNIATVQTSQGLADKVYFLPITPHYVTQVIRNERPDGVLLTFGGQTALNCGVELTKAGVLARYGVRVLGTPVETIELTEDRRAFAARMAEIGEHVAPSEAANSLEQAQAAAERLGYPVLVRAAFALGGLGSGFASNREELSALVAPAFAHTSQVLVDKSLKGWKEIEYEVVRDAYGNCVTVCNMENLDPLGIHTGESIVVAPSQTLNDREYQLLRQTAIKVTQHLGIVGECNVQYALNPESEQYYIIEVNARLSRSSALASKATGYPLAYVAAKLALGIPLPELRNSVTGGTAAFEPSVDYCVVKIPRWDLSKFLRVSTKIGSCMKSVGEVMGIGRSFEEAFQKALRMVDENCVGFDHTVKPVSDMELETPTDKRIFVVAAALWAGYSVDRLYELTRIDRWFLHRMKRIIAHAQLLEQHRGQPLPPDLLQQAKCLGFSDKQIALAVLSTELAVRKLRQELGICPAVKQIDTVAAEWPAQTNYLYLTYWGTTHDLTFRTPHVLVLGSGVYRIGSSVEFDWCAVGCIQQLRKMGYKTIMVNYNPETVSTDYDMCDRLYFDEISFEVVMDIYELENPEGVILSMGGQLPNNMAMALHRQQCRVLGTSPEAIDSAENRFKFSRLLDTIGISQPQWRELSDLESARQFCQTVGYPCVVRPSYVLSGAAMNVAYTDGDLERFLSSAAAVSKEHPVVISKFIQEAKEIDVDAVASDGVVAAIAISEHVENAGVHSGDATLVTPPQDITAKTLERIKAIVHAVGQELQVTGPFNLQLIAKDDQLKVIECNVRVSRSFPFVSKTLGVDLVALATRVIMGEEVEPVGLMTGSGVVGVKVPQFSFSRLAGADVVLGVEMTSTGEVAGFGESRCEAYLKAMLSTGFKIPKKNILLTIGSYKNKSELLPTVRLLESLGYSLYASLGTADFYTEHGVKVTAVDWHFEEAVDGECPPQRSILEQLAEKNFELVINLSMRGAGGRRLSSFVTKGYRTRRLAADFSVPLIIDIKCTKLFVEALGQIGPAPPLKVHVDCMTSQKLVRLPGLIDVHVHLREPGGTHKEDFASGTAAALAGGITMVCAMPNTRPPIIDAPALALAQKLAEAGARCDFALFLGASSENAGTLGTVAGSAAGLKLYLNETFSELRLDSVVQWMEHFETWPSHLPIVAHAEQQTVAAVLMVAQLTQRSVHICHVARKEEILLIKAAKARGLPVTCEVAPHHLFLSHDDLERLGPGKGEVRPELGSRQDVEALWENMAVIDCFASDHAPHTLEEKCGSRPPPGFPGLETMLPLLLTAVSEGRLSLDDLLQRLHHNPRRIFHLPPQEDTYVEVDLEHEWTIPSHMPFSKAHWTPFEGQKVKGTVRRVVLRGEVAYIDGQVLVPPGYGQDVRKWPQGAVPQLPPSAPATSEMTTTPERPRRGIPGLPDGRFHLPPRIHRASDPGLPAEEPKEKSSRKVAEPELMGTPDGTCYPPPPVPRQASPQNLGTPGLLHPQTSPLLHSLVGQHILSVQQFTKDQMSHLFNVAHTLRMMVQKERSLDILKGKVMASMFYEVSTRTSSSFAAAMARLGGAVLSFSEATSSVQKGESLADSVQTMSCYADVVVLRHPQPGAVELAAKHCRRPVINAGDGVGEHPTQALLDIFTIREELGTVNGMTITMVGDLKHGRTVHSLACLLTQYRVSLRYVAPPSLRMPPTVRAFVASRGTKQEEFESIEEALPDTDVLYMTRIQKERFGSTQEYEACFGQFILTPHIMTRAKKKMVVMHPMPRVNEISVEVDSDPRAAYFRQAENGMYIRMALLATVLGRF
# Chain of UniProt P25440 (P25440 whole entry, looked up): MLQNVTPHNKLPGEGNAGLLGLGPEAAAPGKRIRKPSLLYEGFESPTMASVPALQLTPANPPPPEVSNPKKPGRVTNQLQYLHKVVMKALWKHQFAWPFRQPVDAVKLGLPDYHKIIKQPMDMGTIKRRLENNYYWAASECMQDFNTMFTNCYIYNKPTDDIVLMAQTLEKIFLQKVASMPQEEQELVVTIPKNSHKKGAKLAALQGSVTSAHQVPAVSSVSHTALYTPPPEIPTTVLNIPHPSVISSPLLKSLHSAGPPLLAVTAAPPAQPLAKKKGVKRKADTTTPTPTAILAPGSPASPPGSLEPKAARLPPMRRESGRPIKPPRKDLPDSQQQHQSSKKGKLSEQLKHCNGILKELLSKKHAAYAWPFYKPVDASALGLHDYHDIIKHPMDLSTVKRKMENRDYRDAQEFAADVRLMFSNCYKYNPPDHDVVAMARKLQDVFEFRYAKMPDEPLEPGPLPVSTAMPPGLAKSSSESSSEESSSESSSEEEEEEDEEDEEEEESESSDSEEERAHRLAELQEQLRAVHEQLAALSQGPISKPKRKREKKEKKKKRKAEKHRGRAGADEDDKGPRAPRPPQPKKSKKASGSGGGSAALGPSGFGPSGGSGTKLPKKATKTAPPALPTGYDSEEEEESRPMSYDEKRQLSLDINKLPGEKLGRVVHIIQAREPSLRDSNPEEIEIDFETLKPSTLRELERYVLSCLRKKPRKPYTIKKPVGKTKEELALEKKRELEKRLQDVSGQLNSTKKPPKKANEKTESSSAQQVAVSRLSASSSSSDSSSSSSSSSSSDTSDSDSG
# Chain of UniProt O60508 (O60508 whole entry, looked up): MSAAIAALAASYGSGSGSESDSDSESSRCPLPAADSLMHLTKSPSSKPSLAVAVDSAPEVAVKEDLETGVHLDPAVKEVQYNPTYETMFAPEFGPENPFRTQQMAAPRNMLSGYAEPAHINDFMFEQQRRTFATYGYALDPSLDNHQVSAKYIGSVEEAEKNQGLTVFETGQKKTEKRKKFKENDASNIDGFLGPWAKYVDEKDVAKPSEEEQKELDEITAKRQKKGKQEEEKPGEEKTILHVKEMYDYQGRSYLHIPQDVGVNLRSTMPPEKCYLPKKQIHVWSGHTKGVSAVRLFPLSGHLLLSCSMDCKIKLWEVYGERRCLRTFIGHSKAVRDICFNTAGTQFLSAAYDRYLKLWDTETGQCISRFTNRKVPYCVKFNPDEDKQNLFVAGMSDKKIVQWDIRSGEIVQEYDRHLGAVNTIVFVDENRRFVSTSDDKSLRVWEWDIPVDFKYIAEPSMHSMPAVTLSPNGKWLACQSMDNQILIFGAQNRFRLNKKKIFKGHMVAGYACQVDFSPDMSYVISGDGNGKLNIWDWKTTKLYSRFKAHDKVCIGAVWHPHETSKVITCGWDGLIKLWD
# Chain of UniProt Q6PJG6 (Q6PJG6 whole entry, looked up): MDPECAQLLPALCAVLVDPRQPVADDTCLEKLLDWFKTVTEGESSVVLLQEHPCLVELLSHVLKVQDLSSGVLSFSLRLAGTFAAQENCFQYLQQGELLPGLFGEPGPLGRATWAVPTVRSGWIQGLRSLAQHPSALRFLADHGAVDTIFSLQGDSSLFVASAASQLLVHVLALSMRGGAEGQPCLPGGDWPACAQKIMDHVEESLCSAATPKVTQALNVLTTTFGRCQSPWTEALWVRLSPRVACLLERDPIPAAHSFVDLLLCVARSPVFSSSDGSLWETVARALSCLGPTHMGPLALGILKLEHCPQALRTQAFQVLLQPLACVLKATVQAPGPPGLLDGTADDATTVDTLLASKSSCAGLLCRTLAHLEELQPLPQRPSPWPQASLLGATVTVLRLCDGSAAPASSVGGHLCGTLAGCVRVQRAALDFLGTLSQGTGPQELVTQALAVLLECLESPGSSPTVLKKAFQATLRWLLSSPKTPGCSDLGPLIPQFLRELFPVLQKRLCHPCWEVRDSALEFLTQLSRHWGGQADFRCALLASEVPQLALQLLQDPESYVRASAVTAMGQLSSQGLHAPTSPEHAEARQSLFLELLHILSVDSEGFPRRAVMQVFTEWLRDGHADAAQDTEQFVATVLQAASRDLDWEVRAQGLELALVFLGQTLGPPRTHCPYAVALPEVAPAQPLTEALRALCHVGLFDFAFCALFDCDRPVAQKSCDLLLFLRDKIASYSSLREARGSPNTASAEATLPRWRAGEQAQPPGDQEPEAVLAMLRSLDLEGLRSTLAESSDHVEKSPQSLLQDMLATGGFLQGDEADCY
Target,log2 fold change [1],log2 fold change [2],log2 fold change [3],log2 fold change [4],log2 fold change [5]
CDC40 (UniProt O60508),0.036,0.003,-0.099,0.099,-0.03
BTAF1 (UniProt O14981),0.013,0,-0.005,0.04,-0.02
CAD (UniProt P27708),-0.011,0.009,0.003,0.022,0.002
BRAT1 (UniProt Q6PJG6),-0.043,-0.005,0.027,0.005,0.003
BRD2 isoform 2 (UniProt P25440),0.024,1.06 (active),0.081,0.644 (active),0.071

# Source: the supplement of paper PMC10849652
